Unmarked numbers belong to inactive results.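 The calls were made as follows: active = AUC reduced over 20% with Padj below 0.05 in at least 2 of 3 replicates; inactive = otherwise.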
Key:
Roseburia intestinalis = assay: growth AUC relative to DMSO control (median of replicates) (fraction); higher = more growth (less inhibition), active = hit call of the paper; conditions: 20 µM; 24 h
How it was run: (§1)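 Gut bacteria were grown singly in mGAM at 37 °C without oxygen, from OD600 0.05, alongside 20 µM compound in 1% DMSO, and OD600 was read each hour for 24 h. Area under the growth curve was normalised to the median of solvent-only wells per plate, or to row and column medians on the industrial chemical plate. The minimum OD was set to 0 beforehand, and the reported value is the median of three biological replicates grown on separate days.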

Streptococcus salivarius = assay: as above; conditions: 20 µM; 24 h
How it was run: as §1

| Structure (SMILES) | growth AUC (Roseburia intestinalis) | growth AUC (Streptococcus salivarius) |
| --- | --- | --- |
| CCC(=O)Nc1ccc(Cl)c(Cl)c1 | 0.917 | 0.973 |
| CCS(=O)(=O)c1cccnc1S(=O)(=O)NC(=O)Nc1nc(OC)cc(OC)n1 | 1 | 0.93 |
| CC(C)C(C(=O)OC(C#N)c1cccc(Oc2ccccc2)c1)c1ccc(Cl)cc1 (configuration not stated) | 0.929 | 0.988 |
| Cc1cccc(C)c1N(Cn1cccn1)C(=O)CCl | 0.935 | 0.999 |
| C[n+]1ccc(-c2cc[n+](C)cc2)cc1.O.[Cl-].[Cl-] | 1 | 0.982 |
| CC(Oc1ccc(Oc2ncc(C(F)(F)F)cc2Cl)cc1)C(=O)O (configuration not stated) | 1.03 | 0.981 |
| CCOC(=O)c1ccccc1S(=O)(=O)NC(=O)Nc1nc(Cl)cc(OC)n1 | 1.01 | 0.972 |
| O=C(O)COc1ccc(Cl)cc1Cl | 1.03 | 0.989 |
| CNC(=O)Oc1cc(C)c(S(C)=O)c(C)c1 (configuration not stated) | 0.965 | 1.01 |
| CCC/C(=N\OCC)C1=C(O)CC(CC(C)SCC)CC1=O (configuration not stated) | 1 | 1.01 |
| N#Cc1c[nH]cc1-c1cccc2c1OC(F)(F)O2 | 1.07 | 0.962 |
| CC(C)=NOCCOC(=O)[C@@H](C)Oc1ccc(Oc2cnc3cc(Cl)ccc3n2)cc1 | 1.05 | 0.966 |
| CCSC(C)CC1CC(=O)C(/C(CC)=N/OC/C=C/Cl)=C(O)C1 (mixture of isomers) | 1.01 | 0.919 |
| NCCO.O=C(O)c1nc(Cl)ccc1Cl | 1.03 | 1.05 |
| CCC(C)(CC)c1cc(NC(=O)c2c(OC)cccc2OC)on1 | 0.963 | 0.979 |
| CO/N=C(/C1=NOCCO1)c1ccccc1Oc1ncnc(Oc2ccccc2Cl)c1F | 0.997 | 1.04 |
| CCC(C)Nc1c([N+](=O)[O-])cc(C(C)(C)C)cc1[N+](=O)[O-] (configuration not stated) | 0.927 | 1.04 |
| CNC(=O)ON=C(CSC)C(C)(C)C | 1.02 | 1.02 |
| COCCOC(=O)C(C#N)(C(=O)c1ccccc1C(F)(F)F)c1ccc(C(C)(C)C)cc1 (configuration not stated) | 1.02 | 0.917 |
| COP(=S)(OC)Oc1nc(Cl)c(Cl)cc1Cl | 1 | 1.02 |
| COP(=S)(OC)Oc1ccc([N+](=O)[O-])cc1 | 0.917 | 0.968 |
| CSC1=N[C@@](C)(c2ccccc2)C(=O)N1Nc1ccccc1 | 0.997 | 1.01 |
| O=P(O)(O)CCCl | 1.03 | 1.04 |
| O=C(Nc1ccc(F)cc1F)c1cccnc1Oc1cccc(C(F)(F)F)c1 | 0.933 | 0.958 |
| CCOP(=S)(OCC)SCSP(=S)(OCC)OCC | 1.09 | 0.958 |
| CCCN(CCC)c1c([N+](=O)[O-])cc(S(C)(=O)=O)cc1[N+](=O)[O-] | 0.894 | 0.966 |

| Structure (SMILES) | growth AUC (Roseburia intestinalis) | growth AUC (Streptococcus salivarius) |
| --- | --- | --- |
| CC(Oc1ccc(Cl)cc1Cl)C(=O)O (configuration not stated) | 0.978 | 0.981 |
| COS(=O)(=O)[O-].Cn1c(-c2ccccc2)cc(-c2ccccc2)[n+]1C | 0.948 | 0.97 |
| Cc1cc(C)nc(NC(=O)NS(=O)(=O)c2ccccc2C(=O)OC2COC2)n1 | 0.985 | 0.909 |
| CCOP(=S)(OCC)Oc1cc(C)nc(C(C)C)n1 | 0.984 | 1.03 |
| COP(=O)(OC)Oc1ccc(S(C)=O)c(C)c1 (configuration not stated) | 1.01 | 1.01 |
| C[C@@H](Oc1ccc(Oc2cnc3cc(Cl)ccc3n2)cc1)C(=O)O | 1.04 | 1.01 |
| CCCN(CCC)c1c([N+](=O)[O-])cc(C(C)C)cc1[N+](=O)[O-] | 1.01 | 0.99 |
| CCC1(C(=O)NC(C)c2ccc(Cl)cc2)C(C)C1(Cl)Cl (configuration not stated) | 0.888 | 0.97 |
| COC(=O)N(OC)c1ccccc1COc1ccn(-c2ccc(Cl)cc2)n1 | 0.945 | 0.928 |
| CC(C)OC(=O)Nc1cccc(Cl)c1 | 0.906 | 0.981 |
| CNC(=O)O/N=C(\C)C(C)S(C)=O (configuration not stated) | 0.991 | 0.96 |
| Cc1cnc(C2=NC(C)(C(C)C)C(=O)N2)c(C(=O)O)c1 (configuration not stated) | 0.997 | 1.03 |
| CC1(C)[C@H](/C=C(\Cl)C(F)(F)F)[C@@H]1C(=O)O[C@@H](C#N)c1cccc(Oc2ccccc2)c1 | 0.919 | 0.957 |
| CNC(=O)Oc1cccc2c1OC(C)(C)C2 | 0.992 | 1.03 |
| Cc1nnc(-c2ccccc2)c(=O)n1N | 0.97 | 1.06 |
| CCOP(=O)(OCC)O/C(=C\Cl)c1ccc(Cl)cc1Cl | 1.06 | 0.982 |
| OC(c1ccc(Cl)cc1)(c1ccc(Cl)cc1)C(Cl)(Cl)Cl | 0.891 | 0.874 |
| COP(=S)(OC)Oc1ccc(S(N)(=O)=O)cc1 | 1.03 | 0.985 |
| O=C(O)c1ccc(Cl)nc1 | 1.16 | 0.973 |
| Cc1cc(C(F)(C(F)(F)F)C(F)(F)F)ccc1NC(=O)c1cccc(I)c1C(=O)NC(C)(C)CS(C)(=O)=O | 1.67 | 0.919 |
| O=C(OC1CCCCC1)c1ccccc1C(=O)OC1CCCCC1 | 0.983 | 1 |
| COC(=O)NCc1cc(/C(C)=N\OCc2cccc(C)n2)ccc1Cl | 1.01 | 0.974 |
| Nc1c(Cl)c(Cl)c(Cl)c(Cl)c1Cl | 0.986 | 0.983 |
| BrCCBr | 1.06 | 1.01 |
| O=C(O)C(Cl)Cl | 1.02 | 1.02 |
| CON(C)C(=O)Nc1ccc(Cl)c(Cl)c1 | 0.925 | 0.945 |

| Structure (SMILES) | growth AUC (Roseburia intestinalis) | growth AUC (Streptococcus salivarius) |
| --- | --- | --- |
| COP(=S)(OC)SCC(=O)N(c1ccc(Cl)cc1)C(C)C | 1.03 | 0.992 |
| COCC(=O)N(c1c(C)cccc1C)[C@@H](C)C(=O)OC | 0.997 | 0.999 |
| CCOP(=S)(OCC)SCn1c(=O)oc2cc(Cl)ccc21 | 0.932 | 0.98 |
| CNC(=O)ON=C(C)C(C)SC (configuration not stated) | 0.949 | 0.924 |
| CCOP(=O)(OCC)Oc1ccc(S(C)(=O)=O)cc1 | 0.974 | 1.02 |
| Cc1ccc(NC(=O)c2snnc2C)cc1Cl | 0.925 | 0.962 |
| CN(C)C(CSS(=O)(=O)c1ccccc1)CSS(=O)(=O)c1ccccc1 | 1.02 | 0.973 |
| CCCN(CCC)c1c([N+](=O)[O-])cc(S(N)(=O)=O)cc1[N+](=O)[O-] | 0.961 | 0.985 |
| O=c1oc2ccccc2c(O)c1C1CC(c2ccc(-c3ccccc3)cc2)Cc2ccccc21 (configuration not stated) | 0.711 (active) | 0.709 (active) |
| CC(C)(C)N(NC(=O)c1ccc(Cl)cc1)C(=O)c1ccccc1 | 1.08 | 0.987 |
| CCC(C)c1ccccc1OC(=O)NC (configuration not stated) | 0.963 | 1.04 |
| Cc1cc(Cl)ccc1OC(C)C(=O)O (configuration not stated) | 1.03 | 1.01 |
| Cc1c(F)c(F)c(COC(=O)[C@@H]2[C@H](/C=C(\Cl)C(F)(F)F)C2(C)C)c(F)c1F (mixture of isomers) | 0.986 | 0.993 |
| O=c1ccc(=O)[nH][nH]1 | 1.01 | 0.965 |
| COP(=S)(OC)Oc1ccc([N+](=O)[O-])c(Cl)c1 | 0.926 | 1.05 |
| Nc1nc(N)nc(NC2CC2)n1 | 0.97 | 0.981 |
| Clc1ccc(Cl)c(Cl)c1Cl | 0.999 | 1.04 |
| Cc1nc(N(C)C)nc(OC(=O)N(C)C)c1C | 0.988 | 1 |
| CC1(C)C(C=C(Cl)Cl)C1C(=O)OC(C#N)c1cccc(Oc2ccccc2)c1 (configuration not stated) | 0.871 | 0.937 |
| CCOP(=O)(OCC)O/C(=C/Br)c1ccc(Cl)cc1Cl | 0.995 | 0.975 |
| CP(=O)(O)CC(=O)O | 1.09 | 0.998 |
| CC(C)(O)C(Cl)(Cl)Cl.CC(C)(O)C(Cl)(Cl)Cl.O | 1.01 | 1.05 |
| CC(=O)O.CCCCCCCCCCCCN=C(N)N | 0.805 | 1.03 |
| CC1(C)C(/C=C(\Cl)c2ccc(Cl)cc2)C1C(=O)OC(C#N)c1ccc(F)c(Oc2ccccc2)c1 (configuration not stated) | 1.07 | 1.03 |
